Active and inactive are the calls of the source.
Legend:
[1] = system: Human papillomavirus type 1a protein E7 (residues 44-93); experiment: HPV1a E7 fragment binders on microarrays, primary screen, biochemical, small-molecule microarray, residues 44-93, 635 nm fluorescence (AID 1108); conditions: small-molecule microarray binding, fluorescence 635 nm; higher = more signal;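 note: E7 fragment applied at 1 µg/mL in TBST for 1 h at 4 C; score combines spot fluorescence with its signal to noise ratio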
[2] = modulators of HCV replicon luciferase signal, primary screen, HCV replication inhibitor project, Huh7 cells, luciferase reporter (AID 1109); conditions: 48 h, higher = more signal;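 note: huh7 hepatoma cells harbouring a luciferase neomycin HCV replicon reporter; luciferase luminescence as measure of HCV replicon replication; test concentration not given here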
[3] = molecular target: Left-right determination factor 2 (Homo sapiens) (UniProt O00292); experiment: LEFTY2 binders on small-molecule microarrays, primary screen, biochemical, small-molecule microarray, 635 nm fluorescence scan (AID 1110); conditions: LEFTY2 binding, higher = more signal
[4] = molecular target: Calmodulin-1 (Homo sapiens) (UniProt P0DP23); experiment: CALM1 binders on microarrays, EGTA buffer, profiling panel, biochemical, small-molecule microarray, Cy5-labelled CALM1 (AID 1111); conditions: Cy5-CALM1 binding fluorescence, higher = more signal;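 note: labelled calmodulin applied in Tris saline Tween buffer holding calcium plus EGTA and DTT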
[5] = molecular target: Calmodulin-1 (Homo sapiens) (UniProt P0DP23); experiment: calcium-bound CALM1 binders on microarrays, profiling panel, artefact control for SMM control-protein annotation, biochemical, small-molecule microarray, Cy5-labelled CALM1, plus calcium (AID 1112); conditions: Cy5-CALM1 binding fluorescence, higher = more signal;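 note: score merges spot fluorescence with signal to noise from triplicate slides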
[6] = small-molecule microarray binders of probe aWnt5a, primary screen, biochemical, biotinylated probe, 635/667 nm fluorescence (AID 1113); conditions: higher = more signal;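 note: score merges 667 nm fluorescence intensity with signal-to-noise per printed feature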
[7] = small-molecule microarray binders of probe aShh, primary screen, biochemical, biotinylated probe, 635/667 nm fluorescence (AID 1114); conditions: higher = more signal;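 note: probe is biotin-labelled aShh protein from a stem cell growth factor screen; measures binding of labelled protein to compounds printed on the slide; score merges feature fluorescence at 667 nm with signal-to-noise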
[8] = small-molecule microarray binders of probe aNog, primary screen, biochemical, biotinylated probe, 635/667 nm fluorescence (AID 1115); conditions: higher = more signal;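 note: probe is biotinylated aNog protein used at 0.15 µg/mL for 1 h at 4 C; z-score combines 667 nm fluorescence of each spot with its signal to noise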
[9] = molecular target: Torsin-1A-interacting protein 1 (Homo sapiens) (UniProt Q5JTV8); experiment: LAP1 binders from COS7 cell lysate, primary screen, small-molecule microarray, 635/667 nm fluorescence (AID 1116); conditions: COS7-hLAP1 lysate binding, 635 nm fluorescence, higher = more signal
[10] = molecular target: Alpha-bungarotoxin (Bungarus multicinctus) (UniProt P60615); experiment: alpha-bungarotoxin binders on microarray, profiling panel, artefact control for SMM control protein annotation, biochemical, small-molecule microarray, Alexa647 label, 635/667 nm fluorescence (AID 1117); conditions: alpha-BTX-A647 binding fluorescence, higher = more signal
Albumin (Bos taurus) = Albumin (Bos taurus) (UniProt P02769); experiment: bovine serum albumin binders on microarray, profiling panel, artefact control for SMM control protein annotation, biochemical, small-molecule microarray, Alexa647 label, 635/667 nm fluorescence (AID 1118); conditions: BSA-A647 binding, fluorescence 635 nm, higher = more signal;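 note: score merges 667 nm emission intensity and signal-to-noise per printed compound spot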
[11] = small-molecule microarray binders of probe aXIP, primary screen, biochemical, NeuroSMM set, 635/667 nm fluorescence (AID 1119); conditions: higher = more signal, called active from +8 up or from −8 down;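 note: probe is the protein aXip251-270 applied at 1 µg/mL to compound-printed slides; binding of probe to printed compounds measured as 667 nm fluorescence plus signal to noise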
[12] = small-molecule binders of probe aNOTCH3, primary screen, biochemical, small-molecule microarray, 635/667 nm fluorescence (AID 1120); conditions: higher = more signal;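 note: probe is a biotin-tagged antibody raised against NOTCH3 rather than NOTCH3 protein; score merges spot fluorescence near 667 nm with spot signal to noise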
[13] = small-molecule binders of probe aNOTCH2, primary screen, biochemical, small-molecule microarray, 635/667 nm fluorescence (AID 1121); conditions: higher = more signal;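 note: score merges feature fluorescence read at 667 nm with its signal to noise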
[14] = molecular target: Carbonic anhydrase 2 (Homo sapiens) (UniProt P00918); experiment: CAII small-molecule binders, profiling panel, biochemical, small-molecule microarray, Alexa647-labelled CAII (AID 1122); conditions: CAII-A647 binding fluorescence, higher = more signal
[15] = COS7 lysate on small-molecule microarray, probe aHis, 635 nm (AID 1123); conditions: COS7 cell lysate, fluorescence, higher = more signal;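 note: z-score combines 667nm fluorescence intensity with signal-to-noise per printed compound spot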
[16] = compound binding in COS7 lysate, probe aLAP1, primary screen, cell lysate, small-molecule microarray (AID 1124); conditions: probe aLAP1, fluorescence, higher = more signal;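 note: lysate comes from COS7 cells expressing LAP1 and is applied at 0.3 µg/mL; score merges spot fluorescence near 667 nm with signal-to-noise over triplicate slides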
Sam68 (KHDRBS1) = experiment: Sam68 small-molecule binders, primary screen, biochemical, small-molecule microarray, 635 nm fluorescence (AID 1125); conditions: small-molecule microarray binding, higher = more signal;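 note: score merges 667 nm channel intensity with signal to noise over triplicate slides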
[17] = system: Chordin-like protein 2 (CHRDL2); experiment: CHRDL2 small-molecule binders, primary screen, biochemical, small-molecule microarray, 635 nm fluorescence (AID 1126); conditions: small-molecule microarray binding, fluorescence 635 nm; higher = more signal;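 note: printed compound slides probed with Chrdl2 protein at 4 µg/mL for 1 h at 4 C; score merges 667 nm emission intensity with signal to noise over three replicate slides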
[18] = molecular target: Concanavalin-A (Canavalia ensiformis) (UniProt P02866); experiment: ConA small-molecule binders, primary screen, artefact control for SMM control protein annotation, biochemical, small-molecule microarray, Alexa647 label, 635 nm (AID 1127); conditions: ConA-A647 binding fluorescence, higher = more signal;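 note: z combines 667 nm emission intensity with signal-to-noise across three replicate slides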
Sequence of Concanavalin-A (Canavalia ensiformis) (P02866 whole entry, looked up): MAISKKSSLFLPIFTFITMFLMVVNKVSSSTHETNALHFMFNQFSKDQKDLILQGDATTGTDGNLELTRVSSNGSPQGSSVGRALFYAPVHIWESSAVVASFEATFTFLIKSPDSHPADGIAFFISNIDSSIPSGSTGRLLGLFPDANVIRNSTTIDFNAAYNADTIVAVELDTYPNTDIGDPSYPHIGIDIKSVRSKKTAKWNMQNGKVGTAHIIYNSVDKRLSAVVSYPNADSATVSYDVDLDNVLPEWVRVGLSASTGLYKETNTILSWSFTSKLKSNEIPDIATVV

Sequence of Albumin (Bos taurus) (P02769 whole entry, looked up): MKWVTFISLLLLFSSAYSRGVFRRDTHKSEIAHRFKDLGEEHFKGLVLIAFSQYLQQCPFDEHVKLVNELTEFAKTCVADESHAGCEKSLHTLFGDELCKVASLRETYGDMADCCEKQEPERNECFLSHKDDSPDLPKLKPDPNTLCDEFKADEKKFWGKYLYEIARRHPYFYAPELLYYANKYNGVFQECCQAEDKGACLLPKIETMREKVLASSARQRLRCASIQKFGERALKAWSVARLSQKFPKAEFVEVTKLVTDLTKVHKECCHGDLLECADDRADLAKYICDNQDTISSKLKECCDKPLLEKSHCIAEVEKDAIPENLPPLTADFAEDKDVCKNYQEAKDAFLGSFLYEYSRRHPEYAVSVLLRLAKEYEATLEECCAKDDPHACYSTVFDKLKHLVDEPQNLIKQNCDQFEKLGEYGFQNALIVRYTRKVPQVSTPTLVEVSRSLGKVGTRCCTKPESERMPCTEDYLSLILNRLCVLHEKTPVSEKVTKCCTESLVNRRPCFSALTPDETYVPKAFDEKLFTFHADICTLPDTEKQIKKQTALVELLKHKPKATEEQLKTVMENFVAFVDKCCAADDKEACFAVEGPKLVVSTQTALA
Sequence of Torsin-1A-interacting protein 1 (Homo sapiens) (Q5JTV8 whole entry, looked up): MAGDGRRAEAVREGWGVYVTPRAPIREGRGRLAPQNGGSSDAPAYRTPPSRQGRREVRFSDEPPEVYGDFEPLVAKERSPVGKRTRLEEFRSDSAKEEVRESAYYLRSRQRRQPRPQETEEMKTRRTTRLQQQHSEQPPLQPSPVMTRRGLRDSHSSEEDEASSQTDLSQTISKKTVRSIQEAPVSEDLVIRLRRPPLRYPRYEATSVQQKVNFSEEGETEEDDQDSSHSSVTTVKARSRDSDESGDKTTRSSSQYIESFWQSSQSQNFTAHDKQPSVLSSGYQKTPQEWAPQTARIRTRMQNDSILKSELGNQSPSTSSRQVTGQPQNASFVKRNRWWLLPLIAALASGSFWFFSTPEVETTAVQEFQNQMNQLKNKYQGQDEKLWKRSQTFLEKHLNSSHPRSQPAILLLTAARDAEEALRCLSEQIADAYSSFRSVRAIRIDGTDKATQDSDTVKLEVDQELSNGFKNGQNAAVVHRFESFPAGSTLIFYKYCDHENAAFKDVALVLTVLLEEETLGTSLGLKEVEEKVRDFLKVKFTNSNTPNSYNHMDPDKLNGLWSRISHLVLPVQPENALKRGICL
Sequence of Alpha-bungarotoxin (Bungarus multicinctus) (P60615 whole entry, looked up): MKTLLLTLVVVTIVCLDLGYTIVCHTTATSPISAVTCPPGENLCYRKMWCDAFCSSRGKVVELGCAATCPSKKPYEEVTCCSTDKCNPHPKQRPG
Sequence of Left-right determination factor 2 (Homo sapiens) (O00292 whole entry, looked up): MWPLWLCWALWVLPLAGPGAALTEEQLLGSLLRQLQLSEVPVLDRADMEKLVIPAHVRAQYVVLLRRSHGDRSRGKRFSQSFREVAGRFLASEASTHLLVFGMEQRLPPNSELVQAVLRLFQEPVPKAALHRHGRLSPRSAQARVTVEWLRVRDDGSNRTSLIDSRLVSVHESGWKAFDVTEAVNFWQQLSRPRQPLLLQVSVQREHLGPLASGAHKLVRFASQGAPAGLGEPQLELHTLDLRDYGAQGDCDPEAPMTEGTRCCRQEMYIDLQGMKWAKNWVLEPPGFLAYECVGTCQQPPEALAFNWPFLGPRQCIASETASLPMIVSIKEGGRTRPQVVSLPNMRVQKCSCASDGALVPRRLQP

Compound | composite z-score [1] | z-score [2] | composite z-score [3] | composite z-score [4] | composite z-score [5] | composite z-score [6] | composite z-score [7] | composite z-score [8] | composite z-score [9] | composite z-score [10] | composite z-score (Albumin (Bos taurus)) | composite Z-score [11] | composite z-score [12] | composite z-score [13] | composite z-score [14] | composite z-score [15] | composite z-score [16] | composite z-score (Sam68 (KHDRBS1)) | composite z-score [17] | composite z-score [18]
C=CCN1C(=O)[C@@]2(O[C@@H](CCO)[C@H]([Si](C)(C)c3ccc(OC)cc3)[C@H]2C)c2cc(NC(C)=O)ccc21 | 0.128 | -3.7 | 1.45 | 0.793 | 0.509 | 0.0136 | -0.0769 | -0.234 | 1.14 | 0.71 | -0.0164 | 0.347 (inactive) | 0.307 | -0.044 | 0.366 | 2.57 | 0.423 | 1.33 | 0.835 | 0.915
CO[C@H]1O[C@H](CO)[C@@H](OC(=O)Nc2cccc(F)c2)[C@H](OC(=O)Nc2ccccc2-c2ccccc2)[C@@H]1OC(=O)Nc1ccccc1-c1ccccc1 | 1.16 | -3.61 | 0.343 | 1.95 | 0.283 | 0.0825 | 0.0684 | -0.268 | 1.47 | 1.96 | 0.914 | -0.116 (inactive) | 0.0479 | -0.0041 | 0.385 | 2.56 | 1 | 1.3 | -0.262 | 1.23
CCN(CC)c1ccc(N2CC=CC34O[C@@H]5/C=C\CCCOC(=O)C5[C@H]3C(=O)N(CCCO)[C@@H]4C2=O)cc1 (stereo not given in full) | 0.941 | -0.597 | -2.09 | -0.629 | 0.479 | -0.197 | 0.14 | -0.0238 | 2.44 | -1.44 | -1.05 | 0.895 (inactive) | -0.373 | -0.104 | 0.935 | 3.01 | 2.3 | 0.244 | -1.83 | -0.77
C=C(C(=O)CC[C@H](OC(=O)c1cccnc1)c1ccccc1OCCO)C(C)C | 1.05 | -2.71 | 0.753 | -0.62 | -1.24 | 0.121 | -0.0035 | -0.176 | 1.99 | 0.892 | -0.609 | -0.507 (inactive) | 0.143 | -0.129 | 0.543 | 1.28 | 0.86 | 0.912 | 1.39 | 0.49
C=CC[C@@]1(C(=O)NCCN2CCOCC2)N=C(c2ccc(OCCCO)cc2)O[C@@H]1c1ccccc1CN=[N+]=[N-] | 0.947 | -1.74 | -0.325 | 1.42 | 0.555 | -0.154 | 0.0822 | 0.104 | 1.77 | 0.604 | 0.831 | -0.0095 (inactive) | -0.434 | -0.397 | 0.556 | 2.9 | 0.895 | 1.2 | 0.055 | 0.85
C=CCOC(=O)[C@@H]1[C@H]2C(=O)O[C@H](c3ccccc3)[C@H](c3ccccc3)N2[C@H](c2ccc(OCCOC(=O)[C@H]3C[C@H]4C(=O)N[C@@H](Cc5ccccc5)C(=O)N4[C@H]3c3ccc(O)cc3)cc2)[C@@]12C(=O)Nc1ccc(I)cc12 | 1.06 | -2.78 | 0.866 | -0.0584 | -1.26 | -0.135 | 0.302 | 0.116 | 1.03 | 1.66 | -0.893 | 1.43 (inactive) | 0.0092 | 0.27 | 0.554 | 0.931 | 1.17 | 1.29 | 1.12 | 1.16
O=C1C2C=CC(C(O)c3ccc(Br)cc3)N(n3cnnc3)C2C(=O)N1Cc1ccccc1 (stereo not given) | 1.34 | -4.38 | 0.329 | -0.0714 | 0.182 | -0.0236 | -0.0827 | 0.205 | 0.465 | 0.942 | 0.807 | -1.02 (inactive) | -0.0443 | -0.0004 | 0.259 | 1.57 | 0.448 | 1.29 | -0.064 | 1.07
C/C=C/[C@H](CCn1cc([C@H](O)c2ccccc2)nn1)[Si](C)(C)c1ccc(OC)cc1 | -0.0636 | -1.78 | -0.915 | -1.41 | -1.41 | -0.233 | -0.0769 | -0.272 | -0.66 | -0.977 | -0.7 | -0.0164 (inactive) | -0.359 | -0.181 | 0.017 | -0.092 | 0.612 | -0.971 | -0.4 | -0.971
COc1ccc([Si](C)(C)[C@@H]2[C@@H](CCO)O[C@]3(C(=O)N(Cc4cccc(N5CCCCC5=O)c4)c4ccccc43)[C@H]2C)cc1 | 1.34 | -5.14 | 0.34 | 1.08 | 0.415 | -0.0165 | -0.0626 | 0 | 0.702 | 0.836 | 0.532 | 0.6 (inactive) | 0.134 | -0.123 | 0.361 | 1.06 | 0.0492 | 1.29 | 0.128 | 0.961
C=CCC(OC(C)=O)[C@@H]1[C@@H](N(Cc2cc3ccccc3o2)C(=O)c2ccc(-c3ccccc3)cc2)c2cc(OCCCO)ccc2N1C(=O)Cc1ccc2ccccc2c1 (stereo not given in full) | 0.006 | -0.532 | -0.36 | -0.27 | 0.459 | -0.0704 | -0.0709 | -0.267 | 0.0452 | 0.738 | -0.0043 | -0.12 (inactive) | -0.0716 | -0.166 | -0.127 | 0.466 | 0.255 | -0.156 | 0.213 | -0.136
Cc1ccc(S(=O)(=O)N2CC(C(=O)O)=CCC2c2ccccc2)cc1 (stereo not given) | 0.467 | -0.212 | -1.58 | 0.0207 | 0.52 | 0.173 | 0.0639 | -0.468 | 0.505 | 0.277 | 0.465 | 0.0578 (inactive) | -0.287 | -0.106 | 0.881 | 1.21 | 0.671 | 0.503 | -1.74 | 0.0782
